The entries come from a sample that favours hits as a whole.
LmPK inh – LmPK (Leishmania mexicana) enzyme inhibition. AID 1721. purified LmPK, Kinase-Glo ATP luminescence, 1 h. hit rate 0.37% among 290,000. Potency, µM (titrated, usually from 57.5 µM), for the others: at the top dose activity change, negative = inhibition, hits mostly inhibitors; also: potency is read from the fitted curve at half-maximal effect; % is scaled to controls: 0 for no effect and ±100 for the full control effect
Target sequence (Q27686 whole entry, looked up): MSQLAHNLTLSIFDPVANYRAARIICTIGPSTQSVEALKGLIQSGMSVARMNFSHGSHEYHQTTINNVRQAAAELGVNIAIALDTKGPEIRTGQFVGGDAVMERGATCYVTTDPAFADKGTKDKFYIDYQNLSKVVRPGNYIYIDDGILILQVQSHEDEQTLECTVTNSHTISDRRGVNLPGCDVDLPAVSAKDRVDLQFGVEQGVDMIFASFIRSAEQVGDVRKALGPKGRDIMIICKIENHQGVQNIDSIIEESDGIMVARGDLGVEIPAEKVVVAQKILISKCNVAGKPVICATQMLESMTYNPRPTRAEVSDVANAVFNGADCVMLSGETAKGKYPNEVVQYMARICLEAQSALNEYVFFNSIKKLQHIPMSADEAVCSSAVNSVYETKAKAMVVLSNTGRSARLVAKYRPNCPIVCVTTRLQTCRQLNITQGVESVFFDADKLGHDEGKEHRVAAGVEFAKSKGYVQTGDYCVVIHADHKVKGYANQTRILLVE
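Purified LmPK (0.1 nM) with 0.5 mM PEP and 0.1 mM ADP in imidazole buffer pH 7.2 with MgCl2/KCl, 1 h at room temperature. ATP formed was read by luciferase luminescence and normalized to no-enzyme and uninhibited controls.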
Giardia FBPA inh-1 – inhibitors of Giardia lamblia fructose-1,6-bisphosphate aldolase; hit rate 0.71% among 290,000; purified Giardia FBPA; Potency, µM (highest dose often 59.6 µM), without a hit: at the top dose activity, negative = inhibition, hits mostly inhibitors; AID 2451; also: potency is read from the fitted curve at half-maximal effect; % is scaled to controls: 0 for no effect and ±100 for the full control effect; nearly all actives have a fitted effect of over 55% in size
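Giardia FBPA (40 nM reagent) was preincubated 10 min at RT with compound (up to 57.5 uM final), then substrate plus GAPDH/TPI/NAD/arsenate coupling system with diaphorase/resazurin was added; resorufin fluorescence (525/598 nm) was read after 20 min.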
TbPYK inhibitor – inhibitors of Trypanosoma brucei pyruvate kinase; Q57TT1; TbPYK enzyme, Kinase-Glo Plus ATP luminescence, 45 min; Potency, µM (titrated, usually from 76.8 µM), for the others: at the highest dose activity, negative = inhibition, most hits filed as inhibitors; hit rate 0.12% among 410,000; AID 624173; also: potency is read from the fitted curve at half-maximal effect; % is scaled to controls: 0 for no effect and ±100 for the full control effect; nearly all actives have a fitted effect of over 50% in size
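Glycolytic pyruvate kinase of T. brucei was incubated with substrate, test compound and 130 uM ADP for 45 minutes at room temperature. Luminescent Kinase-Glo Plus signal was measured after 10 minutes.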
Shiga toxin inh – inhibitors of Shiga toxin in Vero cells; Vero cells, Shiga toxin protein synthesis inhibition reporter; inhibition, % at 38.7 µM; hit rate 9.2% among 290,000; AID 2315; in the data active = inhibition mostly above about 28%, no sharp cut-off; inactive = mostly below about 43%; also: 0% is about no effect
Sm TGR block – blocks Schistosoma mansoni thioredoxin glutathione reductase. Q962Y6. purified TGR, DTNB reduction, TNB absorbance 405 nm. Potency, µM (top dose mostly 114 µM), for the others: at the highest dose activity change, negative = inhibition, actives largely listed as inhibitors. hit rate 3% among 360,000; also: potency is read from the fitted curve at half-maximal effect; % is scaled to controls: 0 for no effect and ±100 for the full control effect; nearly all actives have a fitted effect of over 60% in size
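First, TGR (20 nM dispensed) and NADPH were mixed with compound. Second, a 15 min room-temperature incubation followed. Third, further NADPH and then DTNB were added to start the reaction. Finally, TNB absorbance was monitored kinetically.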
Cycloheximide cs – affects cycloheximide protein synthesis inhibition readout, counter-screen | cell reporter, cycloheximide protein synthesis inhibition counterscreen | max response, % | hit rate 12% among 300,000; in the data active = max response mostly above about 13%, no sharp cut-off; inactive = mostly below about 14%; also: read at 38.3 µM for the half of the compounds with a filed dose; 0% is about no effect
Giardia growth – blocks growth of Giardia lamblia trophozoites; Giardia lamblia trophozoite growth inhibition; Potency, µM (doses to about 57.5 µM), for inactives: at the highest dose activity change, negative = inhibition, actives largely listed as inhibitors; hit rate 5% among 1,500; shares compounds with Giardia FBPA inh-1; AID 2785;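 also: potency is read from the fitted curve at half-maximal effect; trophozoites exposed to compound for 48 h at 37 °C; % is scaled to controls: 0 for no effect and ±100 for the full control effect; nearly all actives have a fitted effect of over 70% in size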
Mammal cell tox – toxic to mammalian cells in Giardia aldolase counter-screen; shares compounds with Giardia FBPA inh-1; mammalian cell viability counter-screen, qHTS; Potency, µM (titrated, usually from 57.5 µM), for the others: top-dose viability change, negative = toxicity, actives largely listed as inhibitors; hit rate 4% among 1,500;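 also: Chinese hamster ovary cells used as mammalian cytotoxicity surrogate; viability measured as cellular ATP by luminescence; potency is read from the fitted curve at half-maximal effect; compound exposure lasted 48 h before reading; % is scaled to controls: 0 for no effect and ±100 for the full control effect; nearly all actives have a fitted effect of over 60% in size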
Giardia FBPA inh-2 – confirmation of Giardia fructose-bisphosphate aldolase inhibitors; hit rate 5% among 1,500; purified Giardia aldolase enzyme activity, qHTS; shares compounds with Giardia FBPA inh-1; Potency, µM (highest dose often 57.5 µM), for inactives: at the highest dose activity change, negative = inhibition, actives largely listed as inhibitors; AID 2787; also: potency is read from the fitted curve at half-maximal effect; % is scaled to controls: 0 for no effect and ±100 for the full control effect; nearly all actives have a fitted effect of over 45% in size
Rabbit FBPA inh – blocks rabbit muscle aldolase in Giardia aldolase selectivity test; shares compounds with Giardia FBPA inh-1; Rabbit muscle FBPA enzyme inhibition, selectivity counter-screen; Potency, µM (titrated, usually from 57.5 µM), for the others: top-dose activity, negative = inhibition, usual class: inhibitors; hit rate 4% among 1,500; AID 2794; also: potency is read from the fitted curve at half-maximal effect; % is scaled to controls: 0 for no effect and ±100 for the full control effect; nearly all actives have a fitted effect of over 60% in size
Target sequence (P00883 whole entry, looked up): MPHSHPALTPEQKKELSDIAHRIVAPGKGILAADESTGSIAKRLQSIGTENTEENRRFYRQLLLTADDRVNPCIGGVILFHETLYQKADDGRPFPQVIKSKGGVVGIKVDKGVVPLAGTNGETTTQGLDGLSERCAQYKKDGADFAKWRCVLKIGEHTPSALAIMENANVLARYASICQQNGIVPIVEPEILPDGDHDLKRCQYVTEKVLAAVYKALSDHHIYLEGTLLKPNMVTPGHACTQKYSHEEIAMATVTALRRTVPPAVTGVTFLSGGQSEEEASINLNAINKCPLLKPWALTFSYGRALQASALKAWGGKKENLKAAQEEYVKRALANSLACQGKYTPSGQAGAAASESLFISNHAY
GAPDH coupling – GAPDH inhibition flagged for Giardia aldolase hits. shares compounds with Giardia FBPA inh-1. GAPDH coupling enzyme counterscreen, biochemical, qHTS. Potency, µM (doses to about 57.5 µM), inactives show at the highest dose activity change, negative = inhibition, actives largely listed as inhibitors. hit rate 6% among 1,500; also: potency is read from the fitted curve at half-maximal effect; % is scaled to controls: 0 for no effect and ±100 for the full control effect; nearly all actives have a fitted effect of over 55% in size
Starred values were filed as active, the others as inactive; [ ] = dose if it differs, or a comment. Unless noted, calls follow the shape of the dose curve; as a rule, active = well fitted curve in the direction sought with a large enough effect; inconclusive = small, poorly fitted or top-dose-only effect, or another doubt; inactive = no such curve, though single readings can be large; an effect the other way counts as inactive or inconclusive.

`CCc1nnc(N/N=C/c2ccc(N3CCC(C)CC3)c([N+](=O)[O-])c2)n1N` gave LmPK inh 0.8%, Giardia FBPA inh-1 7.06µM*, TbPYK inhibitor 0.6%, Shiga toxin inh -10.0, Sm TGR block -3.1%, Cycloheximide cs -3.3, Giardia growth inconclusive, Mammal cell tox -6.6%, Giardia FBPA inh-2 inconclusive, Rabbit FBPA inh -24.0% and GAPDH coupling -26.8%.
Screening O=C(CNCc1ccccn1)Nc1cc(C(F)(F)F)ccc1N1CCOCC1 returned LmPK inh -5.6%, Giardia FBPA inh-1 15.8µM*, TbPYK inhibitor -9.2%, Shiga toxin inh 7.8, Sm TGR block -2.0%, Cycloheximide cs -0.2, Giardia growth inconclusive, Mammal cell tox 1.4%, Giardia FBPA inh-2 5.8%, Rabbit FBPA inh 5.9% and GAPDH coupling 8.6%.
`COc1cc(-c2cc(OC)c3c(C)oc(C)c3c(=O)c2)ccc1OC(=O)c1ccccc1Cl` gave TbPYK inhibitor -17.2% and Sm TGR block -16.9%.
Screening S=c1[nH]nc(-c2ccncc2)n1Cc1ccccc1 returned LmPK inh inconclusive, Giardia FBPA inh-1 -5.9%, TbPYK inhibitor inconclusive, Shiga toxin inh -8.8, Sm TGR block 0.8% and Cycloheximide cs -3.2.
`Cc1ccc(N2CCN(C(=O)Nc3cn(CC(C)C)c(=O)c4ccccc34)CC2)c(C)c1` gave TbPYK inhibitor 2.3% and Sm TGR block -2.4%.
CCC(C)[C@H](NC(=O)[C@@H]1Cc2ccccc2CN1)C(=O)NCc1ccc(OC)cc1 (stereo partly drawn) was read as LmPK inh -5.4%, Giardia FBPA inh-1 14.1µM*, TbPYK inhibitor 7.1%, Shiga toxin inh -4.7, Sm TGR block 7.7%, Cycloheximide cs -0.4, Giardia growth -29.8%, Mammal cell tox 14.2%, Giardia FBPA inh-2 8.1%, Rabbit FBPA inh 2.2% and GAPDH coupling 10.7%.
For Cc1nn(-c2ccccc2)c(C)c1/C=N/Nc1nc2ccccc2[nH]1 the results were LmPK inh inconclusive, Giardia FBPA inh-1 19.9µM*, TbPYK inhibitor -8.7%, Shiga toxin inh 148.7*, Sm TGR block -5.6%, Cycloheximide cs 82.2*, Giardia growth 14.1µM*, Mammal cell tox 25.1µM*, Giardia FBPA inh-2 8.4%, Rabbit FBPA inh 0.1% and GAPDH coupling -15.6%.
Cn1c2c(c(=O)n(C)c1=O)CN(CC1CCCO1)CN2 (stereo not drawn) was read as LmPK inh 3.0%, Giardia FBPA inh-1 -2.4%, TbPYK inhibitor 4.5%, Shiga toxin inh -16.1, Sm TGR block 15.7% and Cycloheximide cs -7.2.
CCOc1ccc2ncc3c(-c4cccc(OC)c4)nn(-c4ccccc4)c3c2c1 was read as TbPYK inhibitor -8.1% and Sm TGR block -8.3%.
Screening Nn1cnnc1N/N=C/c1ccc(F)cc1 returned LmPK inh -3.1%, Giardia FBPA inh-1 20µM*, TbPYK inhibitor -7.4%, Shiga toxin inh -2.8, Sm TGR block -13.3%, Cycloheximide cs 1.9, Giardia growth 11.8%, Mammal cell tox 8.8%, Giardia FBPA inh-2 inconclusive, Rabbit FBPA inh -11.0% and GAPDH coupling inconclusive.
For COc1ccc(CCNCc2cc(C)n(-c3ccc(OC)cc3)c2C)cc1 the results were LmPK inh -0.6%, Giardia FBPA inh-1 14.1µM*, TbPYK inhibitor 14.5%, Shiga toxin inh 20.2, Sm TGR block 50.1µM*, Cycloheximide cs -0.8, Giardia growth 6.3%[10.4 µM], Mammal cell tox -1.8%, Giardia FBPA inh-2 6.4%, Rabbit FBPA inh -5.4% and GAPDH coupling 1.4%.
Cc1cccc(-n2cnc(C(=O)O)c2)n1 was read as LmPK inh -2.7%, Giardia FBPA inh-1 19.9µM*, TbPYK inhibitor 2.4%, Shiga toxin inh -5.0, Sm TGR block -0.6%, Cycloheximide cs -2.9, Giardia growth 10.4%[10.4 µM], Mammal cell tox 21.8%, Giardia FBPA inh-2 1.8%, Rabbit FBPA inh -1.6% and GAPDH coupling 4.4%.
Nn1cnnc1N/N=C/c1ccc(Cl)c([N+](=O)[O-])c1 was read as LmPK inh -0.8%, Giardia FBPA inh-1 12.6µM*, TbPYK inhibitor 2.1%, Shiga toxin inh 38.5, Sm TGR block inconclusive, Cycloheximide cs 6.0, Giardia growth -12.7%, Mammal cell tox 6.6%, Giardia FBPA inh-2 inconclusive, Rabbit FBPA inh inconclusive and GAPDH coupling inconclusive.
`Nn1cnnc1N/N=C/c1cccc(Cl)c1Cl` gave LmPK inh -9.9%, Giardia FBPA inh-1 inconclusive, TbPYK inhibitor -8.3%, Shiga toxin inh -3.8, Sm TGR block 13.6%, Cycloheximide cs -2.4, Giardia growth -3.8%[38.3 µM], Mammal cell tox -6.8%, Giardia FBPA inh-2 9.19µM*, Rabbit FBPA inh 11.6µM* and GAPDH coupling 14.6µM*.
`O=c1cc(-c2ccc(O)cc2)oc2c(O)c(O)c(O)c(O)c12` gave LmPK inh -16.2%, Giardia FBPA inh-1 6.29µM*, TbPYK inhibitor -27.7%, Shiga toxin inh 2.1, Sm TGR block 3.98µM*, Cycloheximide cs -1.4, Giardia growth -8.3%[38.3 µM], Mammal cell tox -9.7%, Giardia FBPA inh-2 20.6µM*, Rabbit FBPA inh 18.3µM* and GAPDH coupling inconclusive.
`CC1Cn2cc(C(=O)Nc3cccc(C(F)(F)F)c3)c(=O)c3c(Cl)ccc(c32)O1` (stereo not drawn) gave TbPYK inhibitor 1.9% and Sm TGR block 2.8%.
CC(C)c1ccc(/C=N/N2CCCCC2)cc1 was read as LmPK inh 0.0%, Giardia FBPA inh-1 14.1µM*, TbPYK inhibitor -14.1%, Shiga toxin inh 139.3*, Sm TGR block 4.6%, Cycloheximide cs 31.2*, Giardia growth -15.1%[10.4 µM], Mammal cell tox -1.0%, Giardia FBPA inh-2 -7.6%, Rabbit FBPA inh -5.5% and GAPDH coupling -6.0%.

Assay outcomes: PubChem, National Center for Advancing Translational Sciences (NCATS)
